Source: the supplement of paper PMC9950053
Structures can show the parent of a compound that is named as a salt.

What follows are compounds tested on Danio rerio larvae (5 dpf) (assay: excitability (activity period 17 minus period 16, 1-s interval sound) minus DMSO control (percentage points); higher = more acoustic excitability than DMSO larvae). Settings: 10 µM; exposure time: 3 h pre-incubation + 3 h imaging.
Procedure: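 Wild-type 5 dpf zebrafish larvae (n=48 per drug, 96-well plates, 28.5 °C) were exposed to Tocris FDA-approved library compounds at 10 µM (0.1% DMSO) for 3 h before and 3 h during imaging. Images were taken every 6 s during visual and acoustic stimuli, and larvae were tracked with Z-LaP Tracker. Each measure is the treated-group mean minus the DMSO control mean (n=844), in percentage points. This mapping covers compounds with 5-character plate codes.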

SMILES | excitability
CC(C)COCC(CN(Cc1ccccc1)c1ccccc1)N1CCCC1 (configuration not stated) [Bepridil hydrochloride] | 14.7
CC(=O)Oc1cc2c(s1)CCN(C(C(=O)C1CC1)c1ccccc1F)C2 (configuration not stated) [Prasugrel] | 5.89
COc1ccccc1Oc1c(NS(=O)(=O)c2ccc(C(C)(C)C)cc2)nc(-c2ncccn2)nc1OCCO [Bosentan] | -2.37
Cc1cc2c(s1)Nc1ccccc1N=C2N1CCN(C)CC1 [Olanzapine] | 2.72
COc1ccccc1OCC(O)CN1CCN(CC(=O)Nc2c(C)cccc2C)CC1 (configuration not stated) [Ranolazine dihydrochloride] | 4.28
Clc1ccc2nsnc2c1NC1=NCCN1 [Tizanidine hydrochloride] | 6.39
COc1cc2nccc(Oc3ccc(NC(=O)C4(C(=O)Nc5ccc(F)cc5)CC4)cc3)c2cc1OC | 16.9
CNS(=O)(=O)Cc1ccc2[nH]cc(CCN(C)C)c2c1 [Sumatriptan succinate] | -4.97
COc1cc(N)c(Cl)cc1C(=O)NC1CCN(CCCOc2ccc(F)cc2)CC1OC (configuration not stated) [Cisapride] | 18.5
C#CCN[C@@H]1CCc2ccccc21 [Rasagiline mesylate] | -0.121
CCc1nc(N)nc(N)c1-c1ccc(Cl)cc1 [Pyrimethamine] | 6.57
N#C[C@@H]1C[C@@H]2C[C@@H]2N1C(=O)[C@@H](N)C12CC3CC(CC(O)(C3)C1)C2 [Saxagliptin hydrochloride] | 2.14
CN[C@H]1CC[C@@H](c2ccc(Cl)c(Cl)c2)c2ccccc21 [Sertraline hydrochloride] | 10.4
O=C1CCc2ccc(OCCCCN3CCN(c4cccc(Cl)c4Cl)CC3)cc2N1 [Aripiprazole] | 16.5
CC(=O)Nc1ccc(O)cc1 [Acetaminophen] | -1.73
CC(C)(C(=O)O)c1ccc(C(O)CCCN2CCC(C(O)(c3ccccc3)c3ccccc3)CC2)cc1 (configuration not stated) [Fexofenadine hydrochloride] | -5.03
O=C(O)C[C@H](O)C[C@H](O)/C=C/c1c(C2CC2)nc2ccccc2c1-c1ccc(F)cc1 [Pitavastatin calcium] | -1.16
C[C@H]1O[C@H](O[C@H]2[C@H](O)[C@@H](O)[C@@H](O[C@H]3[C@H](O)[C@@H](O)C(O)O[C@@H]3CO)O[C@@H]2CO)[C@H](O)[C@@H](O)[C@@H]1N[C@H]1C=C(CO)[C@@H](O)[C@H](O)[C@H]1O (some centres not stated) [Acarbose] | -4.36
CCCCCCCN(CC)CCCC(O)c1ccc(NS(C)(=O)=O)cc1 (configuration not stated) [Ibutilide hemifumarate] | 13.3

SMILES | excitability
OCCN1C[C@H](O)[C@@H](O)[C@H](O)[C@H]1CO [Miglitol] | 4.04
NS(=O)(=O)c1cc2c(cc1Cl)NC(C1CC3C=CC1C3)NS2(=O)=O (configuration not stated) [Cyclothiazide] | 0.365
CNCc1ccc(-c2[nH]c3cc(F)cc4c3c2CCNC4=O)cc1 [Rucaparib camsylate] | 13.1
CN(C)C(=N)NC(=N)N [Metformin hydrochloride] | 6.55
CNC(=O)c1cc(Oc2ccc(NC(=O)Nc3ccc(Cl)c(C(F)(F)F)c3)cc2)ccn1 [Sorafenib] | 13.1
OCc1cc(C(O)CNCCCCCCOCCCCc2ccccc2)ccc1O (configuration not stated) [Salmeterol xinafoate] | 13.1
OC(c1cc(C(F)(F)F)nc2c(C(F)(F)F)cccc12)C1CCCCN1 (configuration not stated) [Mefloquine hydrochloride] | 13.3
CC[C@H]1OC(=O)[C@H](C)[C@@H](O[C@H]2C[C@@](C)(OC)[C@@H](O)[C@H](C)O2)[C@H](C)[C@@H](O[C@@H]2O[C@H](C)C[C@H](N(C)C)[C@H]2O)[C@](C)(O)C[C@@H](C)CN(C)[C@H](C)[C@@H](O)[C@]1(C)O [Azithromycin] | 15.8
N#Cc1ccc2[nH]cc(CCCCN3CCN(c4ccc5oc(C(N)=O)cc5c4)CC3)c2c1 [Vilazodone hydrochloride] | 17
COc1cc([C@@H]2c3cc4c(cc3[C@@H](O[C@@H]3O[C@@H]5CO[C@@H](C)O[C@H]5[C@H](O)[C@H]3O)[C@H]3COC(=O)[C@H]23)OCO4)cc(OC)c1O [Etoposide] | 9.95
CC(C)OC(=O)C(C)(C)Oc1ccc(C(=O)c2ccc(Cl)cc2)cc1 [Fenofibrate] | 4.72
O=c1n(CCCN2CCN(c3cccc(Cl)c3)CC2)nc2ccccn12 [Trazodone hydrochloride] | 20.3
CCCc1nn(C)c2c(=O)[nH]c(-c3cc(S(=O)(=O)N4CCN(C)CC4)ccc3OCC)nc12 [Sildenafil citrate] | 4.28
CCCC1O[C@@H]2C[C@H]3[C@@H]4CCC5=CC(=O)C=C[C@]5(C)[C@H]4[C@@H](O)C[C@]3(C)[C@]2(C(=O)CO)O1 (some centres not stated) [Budesonide] | 1.14
COCCc1ccc(OCC(O)CNC(C)C)cc1 (configuration not stated) [Metoprolol tartrate] | -6.24
CN(C)CCc1c[nH]c2ccc(C[C@H]3COC(=O)N3)cc12 [Zolmitriptan] | 4.24
NC(=O)OCC(COC(N)=O)c1ccccc1 [Felbamate] | -3.94
C[C@@H]1C[C@H]2[C@@H]3CCC4=CC(=O)C=C[C@]4(C)[C@@]3(F)[C@@H](O)C[C@]2(C)[C@@]1(O)C(=O)CO [Dexamethasone] | -4.14
